About 2,000 (36%) of roughly 5,500 compounds were called active. About 18% were inconclusive and are not listed. No stated cut-off is given here; in the data, active means normalized growth mostly below about 0.91 (no sharp cut-off); inconclusive means no clear call, values can overlap the other calls; inactive means mostly above about 0.92. Some of the results follow.
Test: chemical genetic growth profiling, strain panel (AID 1159580);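 further: tested at 20 µM; growth read once vehicle control cultures reached saturation at 30 °C; 1 = growth at the plate median or of vehicle wells; lower values mean less growth of the strain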
Details: S. cerevisiae deletion strains, growth OD
[1] = locus YAL040C, strain CLN3, hits give low values
[2] = locus YCL061C, strain MRC1 (second series), hits give low values
[3] = locus YER002W, strain NOP16, hits give low values
[4] = locus YMR263W, strain SAP30, hits give low values
[5] = locus YNL153C, strain GIM3, hits give low values
[6] = locus YNL175C, strain NOP13, hits give low values
[7] = locus YNL197C, strain WHI3, hits give low values
[8] = locus YNL224C, strain SQS1, hits give low values
[9] = locus YNL322C, strain KRE1, hits give low values
[10] = locus YOR083W, strain WHI5 (second series), hits give low values
[11] = locus YPL055C, strain LGE1, hits give low values
[12] = locus YPL241C, strain CIN2, hits give low values
[13] = locus YAR019C, strain CDC15, hits give low values
[14] = locus YBL105C, strain PKC1, hits give low values
[15] = locus YBR135W, strain CKS1, hits give low values
[16] = locus YBR136W, strain MEC1, hits give low values
[17] = locus YBR160W, strain CDC28, hits give low values
[18] = locus YDL017W, strain CDC7, hits give low values
[19] = locus YDL028C, strain MPS1, hits give low values
[20] = locus YDL101C, strain DUN1, hits give low values
[21] = locus YDL108W, strain KIN28, hits give low values
[22] = locus YDL132W, strain cdc53, hits give low values
[23] = locus YDL214C, strain PRR2, hits give low values
[24] = locus YDR052C, strain DBF4, hits give low values
[25] = locus YDR054C, strain cdc34, hits give low values
[26] = locus YDR226W, strain ADK1, hits give low values
[27] = locus YDR477W, strain SNF1, hits give low values
[28] = locus YER123W, strain YCK3, hits give low values
[29] = locus YER133W, strain GLC7, hits give low values
[30] = locus YFL009W, strain cdc4, hits give low values
[31] = locus YFL029C, strain CAK1, hits give low values
[32] = locus YFR003C, strain YPI1, hits give low values
[33] = locus YFR019W, strain FAB1, hits give low values
[34] = locus YFR028C, strain CDC14, hits give low values
[35] = locus YGR040W, strain KSS1, hits give low values
[36] = locus YGR052W, strain FMP48, hits give low values
[37] = locus YGR092W, strain DBF2, hits give low values
[38] = locus YHR030C, strain SLT2, hits give low values
[39] = locus YHR079C, strain IRE1, hits give low values
[40] = locus YHR082C, strain KSP1, hits give low values
[41] = locus YHR205W, strain SCH9, hits give low values
[42] = locus YIL147C, strain SLN1, hits give low values
[43] = locus YJL095W, strain BCK1, hits give low values
[44] = locus YJL128C, strain PBS2, hits give low values
[45] = locus YJL157C, strain FAR1, hits give low values
[46] = locus YJR016C, strain ILV3, hits give low values
[47] = locus YJR066W, strain TOR1 (second series), hits give low values
[48] = locus YJR066W, strain TOR1, hits give low values
[49] = locus YKL048C, strain ELM1, hits give low values
[50] = locus YKL067W, strain YNK1, hits give low values
[51] = locus YKL101W, strain HSL1, hits give low values
[52] = locus YKL193C, strain SDS22, hits give low values
[53] = locus YKL203C, strain TOR2, hits give low values
[54] = locus YLR113W, strain HOG1, hits give low values
[55] = locus YLR133W, strain CKI1, hits give low values
[56] = locus YLR403W, strain SFP1, hits give low values
[57] = locus YML070W, strain DAK1, hits give low values
[58] = locus YMR001C, strain CDC5, hits give low values
[59] = locus YMR205C, strain PFK2 (second series), hits give low values
[60] = locus YMR277W, strain FCP1, hits give low values
[61] = locus YNL006W, strain LST8, hits give low values
[62] = locus YNL020C, strain ARK1, hits give low values
[63] = locus YNL161W, strain CBK1, hits give low values
[64] = locus YNL183C, strain NPR1, hits give low values
[65] = locus YNL207W, strain RIO2, hits give low values
[66] = locus YNL222W, strain SSU72, hits give low values
[67] = locus YNL307C, strain MCK1 (second series), hits give low values
[68] = locus YOL078W, strain AVO1, hits give low values
[69] = locus YOL136C, strain PFK27, hits give low values
[70] = locus YOR061W, strain CKA2, hits give low values
[71] = locus YOR119C, strain RIO1, hits give low values
[72] = locus YOR231W, strain MKK1, hits give low values
[73] = locus YOR329C, strain SCD5, hits give low values
[74] = locus YPL031C, strain PHO85, hits give low values
[75] = locus YPL153C, strain RAD53, hits give low values
[76] = locus YPL204W, strain HRR25, hits give low values
[77] = locus YPL209C, strain IPL1, hits give low values
[78] = locus YPL256C, strain CLN2, hits give low values
[79] = locus YPR025C, strain CCL1, hits give low values
[80] = locus YPR106W, strain ISR1, hits give low values
[81] = locus YPR111W, strain DBF20, hits give low values
[82] = strain NNK1, hits give low values
[83] = strain TSCII, hits give low values
[84] = locus YAL013W, strain DEP1, hits give low values
[85] = locus YDR363W, strain ESC2, hits give low values
[86] = locus YGR078C, strain PAC10, hits give low values
[87] = locus YMR307W, strain GAS1, hits give low values

Measured: normalized growth

C#CC(N)CCC(=O)O (stereo not given)
inactive: [1] 1.02 | [2] 1.01 | [3] 1.01 | locus YGR229C, strain SMI1, hits give low values 1.01 | [4] 1.01 | [5] 1 | [6] 1.02 | [7] 1.02 | [8] 1 | [9] 1.01 | [10] 0.988 | [11] 0.989 | [12] 1.01

S=C(NNc1ccccc1)Nc1cc(Cl)ccc1Cl
inactive: [13] 0.963 | [14] 0.958 | [15] 0.96 | [16] 0.962 | [17] 0.963 | [18] 0.962 | [19] 0.97 | [20] 0.963 | [21] 0.974 | [22] 0.959 | [23] 0.953 | [24] 0.966 | [25] 0.939 | [26] 0.985 | [27] 0.945 | [28] 0.921 | [29] 0.958 | [30] 0.974 | [31] 0.95 | [32] 0.961 | [33] 1 | [34] 0.965 | [35] 0.94 | [36] 1.02 | [37] 0.726 | [38] 0.853 | [39] 0.909 | [40] 0.935 | [41] 0.938 | [42] 0.965 | [43] 0.918 | [44] 0.967 | [45] 0.947 | [46] 0.961 | [47] 0.934 | [48] 0.894 | [49] 0.951 | [50] 0.976 | [51] 0.957 | [52] 0.955 | [53] 1 | [54] 0.874 | [55] 0.955 | [56] 0.936 | [57] 0.948 | [58] 0.959 | [59] 0.98 | [60] 0.957 | [61] 0.971 | [62] 0.964 | [63] 0.956 | [64] 0.957 | [65] 0.946 | [66] 0.957 | [67] 0.914 | [68] 0.958 | [69] 0.953 | [70] 0.909 | [71] 0.958 | [72] 0.928 | [73] 0.952 | [74] 0.925 | [75] 0.922 | [76] 0.938 | [77] 0.964 | [78] 0.893 | [79] 0.96 | [80] 0.964 | [81] 0.973 | [82] 0.964 | [83] 0.957

S=C(Nc1cc(Cl)c(Cl)cc1Cl)Nc1ccccc1Br
active: [38] 0.67 | [54] 0.828 | [78] 0.809
inactive: [13] 0.958 | [14] 0.969 | [15] 0.964 | [16] 0.953 | [17] 0.961 | [18] 0.963 | [19] 0.953 | [20] 0.977 | [21] 0.958 | [22] 0.96 | [23] 0.884 | [24] 0.97 | [25] 0.969 | [26] 0.947 | [27] 0.875 | [28] 0.833 | [29] 0.87 | [30] 0.963 | [31] 0.949 | [32] 0.969 | [33] 0.899 | [34] 0.943 | [35] 0.861 | [36] 0.848 | [37] 0.77 | [39] 0.82 | [40] 0.822 | [41] 0.812 | [42] 0.939 | [43] 0.796 | [44] 0.927 | [45] 0.898 | [46] 0.961 | [47] 0.848 | [48] 0.786 | [49] 0.911 | [50] 0.892 | [51] 0.842 | [52] 0.96 | [53] 0.913 | [55] 0.861 | [56] 0.754 | [57] 0.86 | [58] 0.957 | [59] 0.873 | [60] 0.959 | [61] 0.984 | [62] 0.844 | [63] 0.977 | [64] 0.791 | [65] 0.962 | [66] 0.97 | [67] 0.839 | [68] 0.962 | [69] 0.854 | [70] 0.749 | [71] 0.869 | [72] 0.846 | [73] 0.975 | [74] 0.873 | [75] 0.837 | [76] 0.848 | [77] 0.966 | [79] 0.966 | [80] 0.942 | [81] 0.935 | [82] 0.961 | [83] 0.953

NC(CCCP(=O)(O)O)C(=O)O (stereo not given)
inactive: [84] 0.993 | [1] 1.01 | [2] 1 | [85] 1.09 | [3] 0.993 | [86] 1.02 | [4] 1 | [87] 0.982 | [6] 1.01 | [7] 1 | [8] 1.02 | [9] 1 | [10] 1.01 | [11] 0.977 | [12] 0.993

O=C1NC(c2cccc([N+](=O)[O-])c2)=CCN1c1ccccc1O
inactive: [84] 0.998 | [1] 0.994 | [2] 1.01 | [85] 1.01 | [3] 1 | [86] 1.02 | locus YJR075W, strain HOC1, hits give low values 1.01 | [4] 1 | [87] 1 | [5] 1.05 | [6] 1 | [7] 1.01 | [8] 0.995 | [9] 0.998 | [10] 1.01

— PubChem BioAssay AID1159580 (chemical genetic matrix, 2015)
